Bioassay records from PubChem BioAssay.
Only some compounds are listed: those with a hit (about 32% of all), similar ones and a draw of the others.
CYP2C19 activ = human CYP2C19 activators, primary screen, biochemical, luminescence; Cytochrome P450 2C19 (Homo sapiens), P33261; recombinant CYP2C19, luciferin-H EGE luminescence; stronger effect = higher value; 0 = fully inhibited enzyme, 1 = untreated enzyme; activation factor at 5 µM; 96,000 tested, under 10 active; AID 1025, 2008;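 active means activation factor of at least 2 at 5 µM in the primary screen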;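 further: 0 = wells with 2.5 mM tranylcypromine and 1 = vehicle-only wells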
PostGolgi ctrl = growth inhibition of yeast control strain, primary screen, counter-screen for post-Golgi transport modulator project; efflux-deficient yeast background strain, growth absorbance A615, 16 h; inhibition, % at 10 µM; actives 5% (n = 98,000); AID 738, 2007
PostGolgi yeast = phenotypic screen on post-Golgi transport, primary screen. post-Golgi transport phenotypic cell assay. inhibition, % at 10 µM. actives 0.9% (n = 98,000). AID 739, 2007;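 further: yeast cells grown in 1536-well plates; yeast grown about 18 h at 30C before absorbance read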
CYP2C9 inh = blockers of cytochrome P450 2C9 activity – biochemical, luminescence, ADME assay, primary screen; P11712; CYP2C9 Supersomes, luciferin-H conversion; inhibition, % at 5 µM; actives 20% (n = 96,000); AID 777, 2007;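 active means blocking of liver enzyme CYP2C9 beyond about 50% at 5 µM, limit read from the data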
Target sequence (P11712 whole entry, looked up): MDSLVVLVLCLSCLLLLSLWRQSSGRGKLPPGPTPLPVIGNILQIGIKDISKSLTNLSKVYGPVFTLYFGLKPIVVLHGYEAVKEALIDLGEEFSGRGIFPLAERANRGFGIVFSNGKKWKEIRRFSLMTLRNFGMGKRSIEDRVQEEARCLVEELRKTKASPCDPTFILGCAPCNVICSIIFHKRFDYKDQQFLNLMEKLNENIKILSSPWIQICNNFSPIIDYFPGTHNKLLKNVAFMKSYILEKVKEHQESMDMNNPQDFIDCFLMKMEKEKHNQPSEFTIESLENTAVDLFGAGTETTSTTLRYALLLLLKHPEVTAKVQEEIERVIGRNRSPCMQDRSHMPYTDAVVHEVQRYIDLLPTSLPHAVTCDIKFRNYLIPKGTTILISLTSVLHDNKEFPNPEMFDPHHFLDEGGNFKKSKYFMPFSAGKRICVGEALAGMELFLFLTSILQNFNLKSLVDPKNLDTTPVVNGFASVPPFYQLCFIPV
CYP2C9 act = human CYP2C9 activators, primary screen, biochemical, luminescence; recombinant CYP2C9, luciferin-H conversion; stronger effect = higher value; factor 1 = untreated enzyme, 0 = blocked; activation factor at 5 µM; actives 1.4% (n = 96,000); AID 1024, 2008;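 active means activation factor of 2 or more for CYP2C9 at a 5 µM dose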;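 further: 0 = sulfaphenazole-blocked wells and 1 = vehicle-only wells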
CYP2C19 inh = blockers of cytochrome P450 2C19 activity – biochemical, luminescence, ADME assay, primary screen; P33261; CYP2C19 Supersomes, luciferin-H EGE luminescence, 30 min; inhibition, % at 5 µM; actives 21% (n = 96,000); AID 778, 2007;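 active means CYP2C19 inhibition above a set limit at 5 µM in the primary screen, cut at about 50% in these data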;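 further: plate controls were negative control wells for no effect and 2.5 mM tranylcypromine positive control for full effect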
Starred values were filed as active, the others as inactive; nt = not tested or not shown. Unless noted, no stated cut-off is given here; in the data, active means inhibition above about 30%; inactive means the rest.

SMILES | CYP2C19 activ | PostGolgi ctrl | PostGolgi yeast | CYP2C9 inh | CYP2C9 act | CYP2C19 inh
CCCCC(CC)COC1(c2ccccc2)OC(=O)c2ccccc21 (configuration not stated) | 0.7 | -0.8 | -0.2 | 46.4 | 0.5 | 28.5
CCOc1cc(C2CC(=O)c3c(ccc4ccccc34)N2)ccc1O (configuration not stated) | 0.8 | 13.2 | 7.7 | 65.3* | 0.3 | 23.6
CC(C)C(c1nnnn1Cc1ccco1)N1CCN(c2cccc(Cl)c2)CC1 (configuration not stated) | 0.2 | 21.0 | 2.0 | 69.7* | 0.3 | 81.4*
Cc1ccccc1NS(=O)(=O)c1ccc(OCC(=O)N2CCCC2)cc1 | 1.2 | 3.2 | 3.3 | -22.8 | 1.2 | -18.5
CCOC(=O)c1cnc(SC2CC(=O)N(c3cccc(OC)c3)C2=O)nc1N (configuration not stated) | 0.6 | 2.7 | 0.8 | 72.8* | 0.3 | 35.5
O=C(Nc1sc2c(c1C(=O)c1ccc(Cl)cc1)CCCC2)c1cccnc1 | 0.8 | 40.1* | 7.8 | 30.5 | 0.7 | 15.9
C=C(C)C1Cc2c(C)nn(-c3cccc4ccccc34)c2C1 (configuration not stated) | 0.8 | 40.4* | 9.9 | 19.4 | 0.8 | 17.8
CCn1c(-c2ccc(N)cc2)nc2ccccc21 | 0.8 | 14.9 | 2.6 | -8.2 | 1.1 | 21.7
Cc1ccccc1-c1ccc(C=Nc2c(C)n(C)n(-c3ccccc3)c2=O)o1 | 0.8 | 7.0 | 0.7 | -21.7 | 1.2 | 15.9
O=C1C(Cc2ccc(O)cc2)NC(=S)N1c1ccccc1 (configuration not stated) | 0.4 | 3.7 | -0.2 | 38.4 | 0.6 | 56.9*
Cn1c(=O)oc2cc(S(=O)(=O)N3CCC(C(=O)N4CCc5ccccc5C4)CC3)ccc21 | 1 | -0.6 | -2.3 | -3.4 | 1 | 3.8
O=C(NCCO)c1cc2ccccc2c(=O)s1 | 1.1 | 3.8 | 8.0 | -10.5 | 1.1 | -9.7
Cc1cc(NC(=O)c2noc3c2CCc2ccccc2-3)n(-c2ccccc2)n1 | 1 | -1.5 | -1.2 | 4.1 | 1 | -1.1
CN1c2ccccc2C(C)(C)C12C=Cc1cc(O)ccc1O2 (configuration not stated) | 0.2 | 17.2 | -3.5 | 61.2* | 0.4 | 75.6*
CC(C)[C@H](NC(=O)NC1CCCc2ccccc21)C(=O)O (some centres not stated) | 1.2 | 33.1* | -2.8 | -12.1 | 1.1 | -20.2
CCOc1cc2[nH]c(=O)n(CCCN3CCCC3=O)c(=O)c2cc1OCC | 1 | 9.5 | -2.5 | 11.8 | 0.9 | -4.3
CCOC(=O)N1CCC(NC(=O)c2cnn3c(C(F)(F)F)cc(-c4cccc(OC)c4)nc23)CC1 | 0.4 | nt | nt | 57.5* | 0.4 | 60.6*
C=C(C)CSc1nnc(-c2cccc(S(=O)(=O)N(C)C)c2)n1-c1cc(OC)ccc1OC | 0.1 | 19.2 | -3.7 | 85.0* | 0.2 | 85.6*
CC(Cc1cccs1)NC(=O)Nc1ccc(Cl)cc1 (configuration not stated) | 0.3 | 11.6 | 15.6 | 29.8 | 0.7 | 68.5*
CC(C)(C)C(=O)NC1CCN(S(=O)(=O)c2ccc(C(F)(F)F)cc2)CC1 | 0.2 | 19.6 | 4.8 | -2.7 | 1 | 76.0*
O=C1c2cccc3c(Nc4ccccc4Cl)c([N+](=O)[O-])cc(c23)C(=O)N1CCO | 0.9 | 16.9 | 44.6* | 23.3 | 0.8 | 14.0
CC(C)NS(=O)(=O)c1ccc(CCC(=O)NCc2cccnc2)cc1 | 0.9 | 3.3 | -0.3 | 24.2 | 0.8 | 8.4
COc1ccccc1NC(=O)CSc1nnc(CNC(=O)COc2ccc(Cl)cc2)o1 | 0.4 | 0.4 | -3.3 | -122.1 | 2.2* | 59.1*
C=C(C)c1ccc(C(C)(C)NC(=O)NCc2ccco2)cc1 | 0.1 | 18.5 | -2.5 | 80.8* | 0.2 | 90.5*
O=c1[nH]c2c(s1)C(c1ccccc1)C1C3CCC(C3)C1S2 (configuration not stated) | 0.8 | 5.8 | -1.8 | -6.1 | 1.1 | 24.1
SMILES | CYP2C19 activ | PostGolgi ctrl | PostGolgi yeast | CYP2C9 inh | CYP2C9 act | CYP2C19 inh
COCC(C)OC(=O)c1c(N)n(CC(C)C)c2nc3ccccc3nc12 (configuration not stated) | 0.8 | 14.8 | -5.6 | 49.8 | 0.5 | 16.8
Cc1ccc(C)c(S(=O)(=O)NC(CC(C)C)C(=O)O)c1 (configuration not stated) | 0.9 | 9.2 | 3.4 | 11.4 | 0.9 | 8.0
CCn1cc(/C=N/N=C2\CCC3C4CCc5cc(O)ccc5C4CC[C@]23C)c(C)n1 (some centres not stated) | 0.6 | -2.3 | 1.1 | 67.5* | 0.3 | 38.1
COc1ccc(OCCCC(=O)NCc2ccco2)cc1 | 0.8 | 6.5 | -6.0 | 10.5 | 0.9 | 19.6
CCCCS(=O)(=O)NC1=NCN(CCO)CN1 | 0.9 | 7.5 | 0.2 | 0.2 | 1 | 6.3
CCC(NC(=O)NC1=NCCS1)(C(F)(F)F)C(F)(F)F | 1 | 14.1 | -4.1 | -12.6 | 1.1 | -4.3
O=C(N/N=C\c1ccc(COc2ccc([N+](=O)[O-])cc2)o1)c1cccc(Cl)c1 | 0.7 | 6.3 | -8.1 | 60.2* | 0.4 | 34.1
CCOC(=O)C1=C(N)Oc2c(c(=O)[nH]c3ccccc23)C1c1ccccc1 (configuration not stated) | 1 | 2.9 | -2.7 | 74.2* | 0.3 | 1.7
COc1ccc(-n2c(Cc3cccn3C)nnc2SCC(=O)NCC2CCCO2)cc1 (configuration not stated) | 1.2 | -2.9 | 0.7 | -6.7 | 1.1 | -15.9
Cc1cccc2cc(CN(CC3CCCO3)S(=O)(=O)c3ccccc3)c3nnnn3c12 (configuration not stated) | 1.1 | nt | nt | -5.5 | 1.1 | -14.8
Cc1nnc(OC(C)C)c2nn(-c3ccccc3F)c(C)c12 | 0.5 | 0.6 | -5.5 | 89.2* | 0.1 | 51.0*
O=C(Nc1nnc(-c2ccccc2Cl)o1)c1ccco1 | 0.9 | -0.5 | -26.9 | 93.2* | 0.1 | 9.7
CC(=O)N1CCC2(CC1)CC(=O)c1cc(OCC(=O)NCc3ccc(C)cc3)ccc1O2 | 0.6 | -3.0 | -16.5 | 46.7 | 0.5 | 41.2
CCC(C)(C)n1nnnc1C(c1cc2ccc(OC)cc2[nH]c1=O)N1CCc2ccccc2C1 (configuration not stated) | 0.8 | 9.7 | -1.6 | 72.9* | 0.3 | 17.6
CC1CC(C)CN(c2ncc3c(n2)CC(c2ccc(Cl)cc2)CC3=O)C1 (configuration not stated) | 0.6 | 28.0 | 12.3 | 78.2* | 0.2 | 43.1
Cn1c(=O)cc(OCCCC(=O)NCc2ccc3c(c2)OCO3)c2ccccc21 | 0.8 | -4.0 | -6.2 | 45.0 | 0.6 | 16.6
CCOC(=O)c1c(C)n(C)c2ccc(OCC(N)=O)cc12 | 1 | 5.0 | -2.0 | 33.7 | 0.7 | 4.1
COc1ccc(-c2nc(CS(=O)CC(=O)NCc3ccc4c(c3)OCO4)c(C)o2)cc1 (configuration not stated) | 0.6 | 5.5 | 2.2 | 36.2 | 0.6 | 35.6
COc1ccc(C(=O)N2CCN(c3nnnn3-c3ccccc3)CC2)cc1OC | 1 | 4.3 | 4.2 | 2.4 | 1 | 0.5
Cc1cccc(NC(=O)C2(c3ccccc3)CC2(Cl)Cl)c1 (configuration not stated) | 0.4 | 35.1* | 13.0 | 52.3* | 0.5 | 60.9*
Cc1onc(-c2ccncc2)c1C(=O)O | 1.1 | 6.4 | 14.9 | 10.6 | 0.9 | -8.8
Cc1oc(-c2ccccc2F)nc1CN1CCC(C(=O)NC2CC2)CC1 | 1.1 | 6.2 | -1.8 | -15.0 | 1.1 | -6.6
